The text below walks through data of the supplement of paper PMC6555819.

Assay in all cases: PBM binding z-score (relative to random genomic background probes); higher = stronger binding; sequences stand for … in GC…GCGATTGACAGCGTAGAATGAAGG
In test [1] the test system is RARb homodimer (NR concentration 270 nM). In short, it runs like this:
(§1)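 Antibodies against each partner of ligand-free nuclear receptor dimers (one per run) detected binding on custom Agilent 4×180K protein-binding microarrays after 1 h incubation. The double-stranded probes had 34-nt variable regions carrying direct-repeat seeds, single-nucleotide variants, half-site ablations and random human genomic background sequences. Binding z-scores, from regression-normalized fluorescence, use the random background probes as reference.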

Test [2] relates to RARg:RXRa (NR concentration 270 nM, RXRa partner concentration 90 nM). Put shortly: as §1
Test [3] deals with RARg homodimer (NR concentration 270 nM). Put shortly:
as §1

Test [4] relates to RXRa DBDmut IVT, anti-RXR (DBD mutation: RXRa K156A/R161A, NR concentration 90 nM). In short, it runs like this: as §1
Test [5] concerns RXRa homodimer (NR concentration 180 nM). Put shortly:
as §1

For test [6], the system named is THRa:RXRa (NR concentration 90 nM, RXRa partner concentration 90 nM). Put shortly: as §1
The test system of test [7] is THRa homodimer (NR concentration 90 nM). In short, it runs like this:
as §1

Test [8] has as its system VDR homodimer (NR concentration 270 nM). Put shortly: as §1

For the sequence TCTTGTAGATCAATAGACGTTAAGAAAGTGCGCT, the PBM binding z-score in test [1] was -0.66; in test [2], -0.0458; in test [3] it was 0.0391; in test [4], 0.88; in test [5], -0.042; in test [6] it was -0.347. Also, the figures for the PBM binding z-score in test [7] and in test [8] were -0.846 and 0.0604, respectively.
With TCATATAGGTAAATGCTAGGCGAAAGTCCGATCT, the PBM binding z-score in test [1] is -0.15; in test [2], 0.217; in test [3] it was 0.256; in test [4], 1.43; in test [5], 0.556; in test [6], 0.231. In addition, the values for the PBM binding z-score in test [7] and in test [8] were 0.0597 and 0.181, respectively.
Turning to CGTCCAGGGTCAATGCTAGGTCAGTGAAAGCATT, the PBM binding z-score came to 4.65 in test [1]; 7.39 in test [2]; 5.63 in test [3]; 2.78 in test [4]; 5.37 in test [5]; 4.35 in test [6]. Besides, the results for the PBM binding z-score in test [7] and in test [8] were 1.79 and 2.33, respectively.
As to ATCGAAAGGTCGACGAAGTGAGTATACACCGTTT, the PBM binding z-score in test [1] is 2.14; in test [2], 3.86; in test [3], 3.83; in test [4] it was 0.645; in test [5] it was 3.75; in test [6], 1.79. Also, the PBM binding z-score is -0.48 in test [7] and 0.3 in test [8].
As for GCATCTAGGTAATACAAGGTGAAAGTCCGATTGT, the PBM binding z-score is 0.893 in test [1]; 0.422 in test [2]; 0.244 in test [3]; -0.0985 in test [4]; 0.576 in test [5]; 3.63 in test [6]. The PBM binding z-score in test [7] is 1.22; in test [8], -0.188.
For the sequence AGAATGAGCTTACCAAAGATCAGGGAAACGCTTG, the PBM binding z-score was -0.958 in test [1]; -0.0102 in test [2]; -0.129 in test [3]; -0.777 in test [4]; 0.323 in test [5]; -0.369 in test [6]. In addition, the results for the PBM binding z-score in test [7] and in test [8] were -0.963 and -0.938, respectively.
In the case of TAGCCTAGGTCATGGGGGCCAGTATAGTGTCGGC, the PBM binding z-score was 3.76 in test [1]; 4.91 in test [2]; 4.98 in test [3]; 0.677 in test [4]; 3.54 in test [5]; 3.64 in test [6]. Also, the PBM binding z-score in test [7] was 2.29; in test [8] it was 1.94.
